This passage reports activity change, negative = inhibition results from PubChem BioAssay AID1259341 (Broad Institute, 2017).

Values without a mark were called inactive. The source made the active and inactive calls.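 Rule for the calls: active = activity change under -35% in any replicate well, with more than 20 beads read in that well; inactive = the rest.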

This experiment deals with Caspase recruitment domain-containing protein 9 (Homo sapiens) + E3 ubiquitin-protein ligase TRIM62 (Homo sapiens) (UniProt Q9H257+Q9BVG3). The experiment can be described thus: CARD9/TRIM62 protein interaction inhibitors – cell lysate, HEK293FT lysates, Luminex bead ELISA, primary screen (AID 1259341).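 Note: PE anti-Flag signal of Flag-CARD9 captured by myc-TRIM62 beads.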 Conditions: PE fluorescence, hits give low values, concentration not given here.
Sequence of Caspase recruitment domain-containing protein 9 (Homo sapiens) + E3 ubiquitin-protein ligase TRIM62 (Homo sapiens) (Q9BVG3 whole entry, looked up, the tested form may be a part): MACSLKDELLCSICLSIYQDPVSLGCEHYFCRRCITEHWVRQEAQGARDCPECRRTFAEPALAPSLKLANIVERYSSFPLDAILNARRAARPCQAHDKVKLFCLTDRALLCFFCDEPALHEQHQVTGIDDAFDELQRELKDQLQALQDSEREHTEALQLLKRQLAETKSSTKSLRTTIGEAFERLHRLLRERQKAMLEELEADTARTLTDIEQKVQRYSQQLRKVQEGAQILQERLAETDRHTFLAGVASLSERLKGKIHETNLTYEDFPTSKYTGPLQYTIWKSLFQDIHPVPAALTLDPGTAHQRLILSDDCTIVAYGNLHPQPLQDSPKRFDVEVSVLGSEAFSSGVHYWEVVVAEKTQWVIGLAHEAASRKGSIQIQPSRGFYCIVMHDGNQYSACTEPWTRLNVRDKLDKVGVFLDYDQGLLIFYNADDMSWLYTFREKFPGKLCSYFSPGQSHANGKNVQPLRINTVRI
Sequence of Caspase recruitment domain-containing protein 9 (Homo sapiens) + E3 ubiquitin-protein ligase TRIM62 (Homo sapiens) (Q9H257 whole entry, looked up, the tested form may be a part): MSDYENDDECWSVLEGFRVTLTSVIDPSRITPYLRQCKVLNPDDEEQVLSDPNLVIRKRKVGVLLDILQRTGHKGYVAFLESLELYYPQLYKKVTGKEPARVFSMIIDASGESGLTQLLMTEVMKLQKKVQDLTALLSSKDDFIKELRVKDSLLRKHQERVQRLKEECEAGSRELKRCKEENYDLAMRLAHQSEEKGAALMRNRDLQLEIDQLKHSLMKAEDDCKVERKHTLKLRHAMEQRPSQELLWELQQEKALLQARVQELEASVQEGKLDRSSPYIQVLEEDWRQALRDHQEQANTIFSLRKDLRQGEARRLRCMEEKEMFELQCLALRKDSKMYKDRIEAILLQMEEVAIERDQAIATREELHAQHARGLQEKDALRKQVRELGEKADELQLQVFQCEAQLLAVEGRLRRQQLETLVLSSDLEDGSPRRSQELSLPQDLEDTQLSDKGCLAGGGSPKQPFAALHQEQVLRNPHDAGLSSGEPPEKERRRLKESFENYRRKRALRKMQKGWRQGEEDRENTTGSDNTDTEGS
Consider `COc1ccc(-c2nc(SCC(=O)N3CCN(c4ccccc4OC)CC3)n[nH]2)cc1`, for which the activity change, negative = inhibition was 23.5%.
The value for `O=C(NCCc1ccco1)c1ccc(OCc2cn3ccccc3n2)cc1` was 0.111%.
In the case of `Cc1ccc(Nc2nc(C(=O)Nc3ccc(Br)cc3)nc3ccccc23)cc1`, the activity change, negative = inhibition was 4.69%.
Then `CC(C)C(CC(=O)NCc1ccco1)c1ccco1` (stereo not given), with -8.54%; and `CCCN1CCCn2nc(CNC(=O)[C@H]3CC[C@@H](N)C3)cc2C1`, with -7.32%.
The value for `Nc1ccc(-c2cccc(CN3CCCC3)c2)cc1` was -3.56%.
Then `N#CCSc1nc2c(c(=O)n1Cc1ccco1)C1(CCCC1)Cc1ccccc1-2`, with -5.29%; and `Cc1nc2ccccc2nc1CSCc1ccco1`, with 1.2%; and `Cc1ccc(C(=O)Nc2cnc(N3CCC(C(N)=O)(N4CCCCC4)CC3)c(C(=O)O)c2)cc1`, with -51.3% (active).
As for `Clc1ccc2nc(CN3CCCCCC3)cn2c1`, the activity change, negative = inhibition was 5.28%.
The value for `O=C1NC(c2ccc(Br)cc2)Nc2sc3c(c21)CCC3` (stereo not given) was -3.86%; that for `Cc1ccc(Cc2cnc(N)s2)o1` was 18.6%.
The value for `Cc1ccc(-c2nn(-c3ccccc3)cc2CN(Cc2ccccc2)C(=O)CCC(=O)O)o1` was 7.87%.
The value for `O=C(O)c1ccccc1SC1CC(=O)N(Cc2ccccc2)C1=O` (stereo not given) was 6.92%; that for `N#Cc1c(NC(=O)CSc2nc3ccccc3o2)sc2c1CCC2` was 2.26%; that for `CN(c1ccccc1C(=O)NCc1ccco1)S(C)(=O)=O` was -3.12%.
As for `COc1ccc(NC(=O)CN(C)C(=O)c2cc(-c3ccco3)nc3ccccc23)cc1`, the activity change, negative = inhibition was -8.21%.
As to `C[n+]1cccc2cccc(O)c21`, the activity change, negative = inhibition is -2.89%.
The value for `COc1ccc(S(=O)(=O)Nc2ccc3c(c2)C(=O)N([C@H](C)CO)C[C@H](C)[C@@H](CN(C)CC2CCCCC2)OCCCC[C@H](C)O3)cc1` was 5.92%; that for `COc1ccc(S(=O)(=O)N2CCN(C(=O)c3cc4c(s3)CCC4)CC2)cc1` was 0.552%.
